# Reference: PubChem BioAssay AID493240 (Broad Institute, 2011)
# Out of some 1,300 compounds screened, about 270 (21%) were called active. No rule for the calls is given here. Only a sample is shown. Potency and affinity values are given separately.
# Assay: cytotoxicity in parental SK-MEL-5 melanoma cells – cell-based, CellTiter-Glo, cherry-picked, set 3, orthogonal assay for MITF inhibitor project, dose response (AID 493240)
# Details: SK-MEL-5 viability, ATP luminescence (CellTiter-Glo), 24 h; series mostly up to 35 µM; activity change, negative = viability loss: at the top concentration
row,Compound,"activity change, negative = viability loss"
1,COCCn1c(C)cc(C(=O)CSc2nnc(C)s2)c1C,-11.4% (inactive)
2,c1ccc(CSc2nnc(-c3ccco3)n2Cc2ccco2)cc1,-8.61% (inactive)
3,N#Cc1c(NC(=O)CSc2ncn[nH]2)sc2c1CCCC2,5.56% (inactive)
4,COc1ccc(-c2cc(-c3ccc(OC)c(OC)c3)n[nH]2)c(O)c1,-23.7% (inactive)
5,CCCC1=Nc2cc(C(=O)NCCN3CCCC3)ccc2Sc2ccccc21,-42.8% (inactive)
6,N#CC(C#N)=C1C=CC=CN1/C(=C\c1ccco1)C(=O)c1ccc(Cl)cc1,-21.5% (inactive)
7,O=C(Nc1ccc2c(c1)OCCO2)c1coc2ccccc2c1=O,2.93% (inactive)
8,O=C(NCc1ccccc1)NC1(C(=O)Nc2ccc3c(c2)OCCO3)CCCCC1,6.86% (inactive)
9,CCOC(=O)/C=c1\s/c(=C\c2ccc3cc(OC)ccc3c2)c(=O)n1CC(=O)NCC1CCCO1 (centres undefined),-29.1% (inactive)
10,COc1ccc(/C=N/NC(=O)Cc2cccs2)cc1,-10.2% (inactive)
11,COc1ccc(N(CC(=O)NCC2CCCO2)S(=O)(=O)c2ccccc2)cc1OC (centres undefined),5.1% (inactive)
12,CC(C)(C)C(=O)Cn1ncc(Br)c(Br)c1=O,0.059% (inactive)
13,Cn1cc(C(=O)CCl)c2ccccc21,-42.3% (inactive)
14,Cc1ccc2c(C(=O)CCl)c(C)[nH]c2c1,-25.4% (inactive)
15,COc1ccccc1N1C(=O)N(C(C)=O)C2C1Nc1ccccc1N2C (centres undefined),-28.2% (inactive)
16,Cc1cccc(OCc2nc3ccccc3n2C)c1,7.63% (inactive)
17,Cc1nc(NC(=O)C2CC2)sc1C(=O)Nc1ccccc1Cl,8.3% (inactive)

row,Compound,"activity change, negative = viability loss"
1,CCOc1ccc(N=C(C)C2=C(O)c3ccccc3C2=O)cc1,-3.12% (inactive)
2,O=C(CC(=O)c1ccccc1)Nc1ccccc1,3.63% (inactive)
3,CCCCOC(=O)Nc1ccc2c(C)cc(=O)oc2c1,-13.8% (inactive)
4,COc1ccc(S(=O)NC2CCCCC2)c(OC)c1C (centres undefined),2.77% (inactive)
5,COc1cc(CN2CCC(Cc3ccccc3)CC2)cc(OC)c1OC,1.19% (inactive)
6,CCOC(=O)C1(Cc2cccc(OC)c2)CCCN(C(=O)CSC)C1 (centres undefined),4.52% (inactive)
7,CC(C)(C)c1ccc(C(=O)N2CCCCCC2=O)cc1,13.2% (inactive)
8,C=CC[n+]1c(-c2ccc(C)cc2)csc1Nc1ccc(NC(C)=O)cc1,-13.5% (inactive)
9,O=C1c2ccccc2C(=O)N1CCOc1ccccc1,4.74% (inactive)
10,CC(C)(C)c1ccc(OCCCNCc2ccccc2)cc1,-25.9% (inactive)
11,CCOC(=O)c1cc(-c2ccc(OC)cc2)n[nH]1,-8.16% (inactive)
12,COc1ccc(C(=O)Nc2ccc(C)cn2)c(OC)c1,-36.4% (inactive)
13,O=C(N/N=C/c1ccccn1)c1cc([N+](=O)[O-])cc([N+](=O)[O-])c1,-4.85% (inactive)
14,COc1ccc(C(C(=O)NC2CCCCC2)N(C(=O)CCl)c2ccc(OC)cc2)cc1 (centres undefined),-18.5% (inactive)
15,COc1ccc(N(C(=O)CCl)C(C(=O)NC2CCCCC2)c2cccnc2)cc1 (centres undefined),19.2% (inactive)
16,O=C1c2ccccc2S(=O)(=O)N1Cc1nc2ccccc2s1,-8.25% (inactive)
17,CCn1c(C)cc(C(=O)CN2C(=O)c3ccccc3S2(=O)=O)c1C,-1.22% (inactive)
